Inconclusive results are not listed. The source made the active and inactive calls. The call rests on the fitted dose curve; in most records, active means well fitted inhibition curve with a large enough effect; inconclusive means small, poorly fitted or top-dose-only effect; inactive means flat fitted curve, though single readings scatter.
Key:
Test in all cases: Cytotoxic Profiling of Annotated Libraries Using Quantitative High-Throughput Screening (AID 1296008); further: nearly all actives have a fitted effect of over 60% in size
Settings in all cases: Five cell lines viability, CellTiter-Glo ATP luminescence, 48-72 h; max response: stronger effect = lower value
CRL-7250 = normal cell line; tested on: CRL-7250
In short: (§1)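 Cytotoxicity was measured as CellTiter-Glo ATP luminescence, read after 10 min at room temperature. Compound treatment of the cells lasted 48 or 72 hr at 37 degrees Celsius in a qHTS format.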

HEK293 = tested on: HEK293
In short: as §1

HaCat = tested on: HaCat
In short: as §1

KB-3-1 = tested on: KB-3-1
In short: as §1

NIH3T3 = tested on: NIH3T3
In short: as §1

Measured: max response
On the % scale 0 is the no-effect control and ±100 the full control effect.

C=C[C@H]1[C@H](O[C@@H]2O[C@H](CO)[C@@H](O)[C@H](OC(=O)/C=C/c3ccc(O)c(OC)c3)[C@H]2O)OC=C2C(=O)OCC[C@]21O
inactive: CRL-7250 -3.95% | HEK293 -3.81% | HaCat | KB-3-1 6.87% | NIH3T3

C=C1CCC2C(C)(C)CC(=O)CC2(C)C1CCC(C)CCO (stereo not given)
inactive: CRL-7250 -5.3% | HEK293 1.61% | HaCat | KB-3-1 0.95% | NIH3T3

Cc1sc(C)c(C(=O)NC2(c3ccc(C(=O)O)cc3)CC2)c1Cc1ccc(C(F)(F)F)cc1
inactive: CRL-7250 -2.74% | HEK293 -5.46% | HaCat | KB-3-1 8.32% | NIH3T3

CC1OC(O[C@H]2CC[C@@]3(C)C(CC[C@]4(C)C3CC=C3C5CC(C)(C)CC[C@]5(C(=O)OC5OC(CO)C(OC6OCC(OC7OCC(O)C(O)C7O)C(O)C6O)C(O)C5O)CC[C@]34C)C2(C)C)C(O)C(O)C1OC1OC(CO)C(O)C(OC2OC(CO)C(O)C(O)C2O)C1O (stereo not given in full)
inactive: CRL-7250 -2.46% | HEK293 -5.73% | HaCat | KB-3-1 2.43% | NIH3T3 -1.17%

C/C(=C\CC/C(C)=C/CC[C@]1(C)CCc2cc(O)cc(C)c2O1)CC/C=C(\C)C(=O)O
inactive: CRL-7250 0.272% | HEK293 -1.65% | HaCat 4.26% | KB-3-1 -3.09% | NIH3T3

C/C(=C/CO)CC[C@H]1[C@]2(C)C[C@H](O)CC(C)(C)[C@H]2CC[C@]1(C)O
inactive: CRL-7250 -3.5% | HEK293 4.37% | HaCat | KB-3-1 3.57% | NIH3T3 3.86%

CC(C)c1c(NC(=O)Nc2ccc(Cl)cc2)c(=O)n(-c2ccccc2)n1C
inactive: CRL-7250 -6% | HEK293 -5.54% | HaCat | KB-3-1 -6.5% | NIH3T3 -1.6%

CC(=O)O[C@H]1[C@H](O[C@H]2CC[C@]34C[C@]35CC[C@]3(C)[C@@H]([C@@]6(C)CC[C@@H](C(C)(C)O)O6)[C@@H](O)C[C@@]3(C)[C@@H]5C[C@H](O[C@@H]3O[C@H](CO)[C@@H](O)[C@H](O)[C@H]3O)[C@H]4C2(C)C)OC[C@@H](OC(C)=O)[C@@H]1O
inactive: CRL-7250 -0.709% | HEK293 -4% | HaCat | KB-3-1 | NIH3T3 1.91%

C/C=C(\C)C(=O)OC1C2(O)CC3=C4CC(=O)OC(c5ccoc5)C4(C)CCC3C(C)(C2=O)C(C(OC(C)=O)C(=O)OC)C1(C)C (stereo not given)
inactive: CRL-7250 | HEK293 -2.36% | HaCat | KB-3-1 -3.65% | NIH3T3 1.4%

CC(CC(C)O[C@@H]1O[C@H](CO)[C@@H](O)[C@H](O)[C@H]1O)OC(=O)/C=C/c1ccc(O)cc1 (stereo not given in full)
inactive: CRL-7250 2.71% | HEK293 -1.24% | HaCat | KB-3-1 | NIH3T3 3.43%

OC[C@@]1(O)CO[C@H](OC[C@H]2O[C@@H](OC(CCCCc3ccc(O)cc3)CCc3ccc(O)cc3)[C@H](O)[C@@H](O)[C@@H]2O)[C@@H]1O (stereo not given in full)
inactive: CRL-7250 -9.7% | HEK293 -4.6% | HaCat | KB-3-1 9.32% | NIH3T3

CC(=O)OC1CC2C(C)(C)C(=O)C=CC2(C)C2CC(=O)C3=C(CCC3C3=CC(O)OC3=O)C12C (stereo not given)
inactive: CRL-7250 3.26% | HEK293 2.36% | HaCat inactive; activator | KB-3-1 | NIH3T3 0.622%

C=Cc1ccc(O[C@@H]2O[C@H](CO[C@@H]3O[C@@H](C)[C@H](O)[C@@H](O)[C@H]3O)[C@@H](O)[C@H](O)[C@H]2O)cc1
inactive: CRL-7250 -5.44% | HEK293 -5.77% | HaCat | KB-3-1 6.98% | NIH3T3 -1.18%

O=C(/C=C/c1ccc(O)c(O)c1)OC[C@H]1O[C@@H](OC2CCCCC2O)[C@H](O)[C@@H](O)[C@@H]1O (stereo not given in full)
inactive: CRL-7250 | HEK293 -0.405% | HaCat | KB-3-1 1.68% | NIH3T3

COc1c(O)cc2c(c1O)C(=O)O[C@H](C)[C@H]2O
inactive: CRL-7250 | HEK293 -6.03% | HaCat | KB-3-1 4.43% | NIH3T3

CC1(C)CC[C@]2(C(=O)O[C@@H]3O[C@H](CO)[C@@H](O)[C@H](O)[C@H]3O)CC[C@]3(C)C(=CCC4[C@@]5(C)CC[C@H](OC6OC(C(=O)O)C(OC7OC(CO)C(O)C(O)C7O)C(O)C6O)C(C)(C)C5CC[C@]43C)C2C1 (stereo not given in full)
inactive: CRL-7250 0.724% | HEK293 3.09% | HaCat | KB-3-1 | NIH3T3

COc1c(C)c(OCC(O)C(C)(C)O)cc2c1CNC2=O (stereo not given)
inactive: CRL-7250 2.44% | HEK293 -3.96% | HaCat | KB-3-1 5.28% | NIH3T3 -1.72%

CCCC1=CC2=C(CO1)C(=O)C(C)(O)C(OC(=O)c1c(C)cc(OC)cc1O)C2 (stereo not given)
inactive: CRL-7250 -6.12% | HEK293 -3.53% | HaCat | KB-3-1 | NIH3T3

O=C(O)CCc1cccc(O)c1O[C@@H]1O[C@H](CO)[C@@H](O)[C@H](O)[C@H]1O
inactive: CRL-7250 3.73% | HEK293 -3.2% | HaCat | KB-3-1 8.15% | NIH3T3

CC(C)Oc1ccc(-c2nc(-c3cccc4c3CCC4NCCC(=O)O)no2)cc1C#N (stereo not given)
inactive: CRL-7250 0.795% | HEK293 -10.1% | HaCat | KB-3-1 8.29% | NIH3T3

O=C(OC[C@H]1O[C@@H](Oc2ccccc2COC(=O)C2(O)C=CCCC2O)[C@H](O)[C@@H](O)[C@@H]1O)c1ccccc1 (stereo not given in full)
inactive: CRL-7250 | HEK293 -3.05% | HaCat 3.77% | KB-3-1 1.49% | NIH3T3

COc1cc(C(O)C2COC(c3ccc(OC4OC(CO)C(O)C(O)C4O)c(OC)c3)C2CO)ccc1O (stereo not given)
inactive: CRL-7250 -6.83% | HEK293 -1.12% | HaCat | KB-3-1 8.83% | NIH3T3 -19.8%

CS(=O)(=O)c1ccccc1N1CCN(c2nc3c(c(=O)[nH]2)CSCC3)CC1
inactive: CRL-7250 0.787% | HEK293 1.58% | HaCat | KB-3-1 -11.7% | NIH3T3 -5.12%

CC(C)=CC1C[C@](C)(O)[C@@H]2[C@H]3CCC4[C@@]5(C)CC[C@H](O[C@@H]6OC[C@H](O)[C@H](O[C@@H]7O[C@H](CO[C@@H]8O[C@H](CO)[C@@H](O)[C@H](O)[C@H]8O)[C@@H](O)[C@H](O)[C@H]7O)[C@H]6O[C@@H]6O[C@@H](C)[C@H](O)[C@@H](O)[C@H]6O)C(C)(C)[C@@H]5CC[C@@]4(C)[C@@]34CO[C@@]2(C4)O1 (stereo not given in full)
inactive: CRL-7250 -1.09% | HEK293 -3.55% | HaCat 4.88% | KB-3-1 | NIH3T3

Cc1occc(=O)c1O[C@@H]1O[C@H](CO)[C@@H](O)[C@H](O)[C@H]1O
inactive: CRL-7250 -1.36% | HEK293 2.23% | HaCat | KB-3-1 | NIH3T3

CC1=CC(=O)[C@]2(O[C@@H]3O[C@@H](C)[C@H](O)[C@@H](O)[C@H]3O)C=CO[C@@H](O[C@@H]3O[C@H](CO)[C@@H](O)[C@H](O)[C@H]3O)[C@H]12
inactive: CRL-7250 | HEK293 -3.6% | HaCat | KB-3-1 | NIH3T3

CC(C)C1CCC(C(=O)N[C@@H](Cc2ccccc2)C(=O)O)CC1 (stereo not given in full)
inactive: CRL-7250 | HEK293 3.42% | HaCat | KB-3-1 | NIH3T3

COc1ccc(O[C@@H]2O[C@H](CO)[C@@H](O)[C@H](O)[C@H]2O)cc1OC
inactive: CRL-7250 | HEK293 3.27% | HaCat -16.7% | KB-3-1 | NIH3T3

OC[C@H]1O[C@@H](OCCc2ccccc2)[C@H](O[C@@H]2OC[C@@H](O)[C@H](O)[C@H]2O)[C@@H](O)[C@@H]1O
inactive: CRL-7250 | HEK293 4.26% | HaCat | KB-3-1 9.19% | NIH3T3

CC1=C2C(=O)C=C(CO)C2[C@H]2OC(=O)[C@H](C)[C@@H]2[C@@H](OC(=O)Cc2ccc(O)cc2)C1 (stereo not given in full)
inactive: CRL-7250 | HEK293 -2.2% | HaCat 3.29% | KB-3-1 | NIH3T3

Cc1cccc(NC(=O)CN2CCC(c3ccccn3)CC2)c1
inactive: CRL-7250 | HEK293 -3.86% | HaCat | KB-3-1 -2.52% | NIH3T3 4.5%

CC1(C)CC[C@]2(C(=O)O[C@@H]3O[C@H](CO)[C@@H](O)[C@H](O)[C@H]3O)[C@H](O)C[C@]3(C)C(=CCC4[C@@]5(C)CC[C@H](O[C@@H]6OC[C@@H](O)[C@H](O)[C@H]6O)[C@@](C)(C(=O)O)C5CC[C@]43C)[C@@H]2C1 (stereo not given in full)
inactive: CRL-7250 -8.24% | HEK293 -10.4% | HaCat | KB-3-1 -4.94% | NIH3T3 4.43%

O=C(NCCN1CCCC1)c1cc(-c2ccc(CN3CCOCC3)cc2)nc2ccc(F)cc12
inactive: CRL-7250 3.26% | HEK293 2.05% | HaCat | KB-3-1 | NIH3T3 1.71%

C[C@]1(OC(=O)/C=C/c2ccccc2)C[C@@H](O)[C@]2(O)C=CO[C@@H](O[C@@H]3O[C@H](CO)[C@@H](O)[C@H](O)[C@H]3O)[C@@H]21
inactive: CRL-7250 -4.65% | HEK293 3.08% | HaCat | KB-3-1 8.76% | NIH3T3

C[C@@H]1CC[C@]2(C(=O)O[C@@H]3O[C@H](CO[C@@H]4O[C@H](CO)[C@@H](O[C@@H]5O[C@@H](C)[C@H](O)[C@@H](O)[C@H]5O)[C@H](O)[C@H]4O)[C@@H](O)[C@H](O)[C@H]3O)CC[C@]3(C)C(=CCC4[C@@]5(C)C[C@@H](O)[C@H](O)[C@@](C)(CO)C5CC[C@]43C)C2[C@H]1C (stereo not given in full)
inactive: CRL-7250 -0.89% | HEK293 -0.975% | HaCat | KB-3-1 3.97% | NIH3T3 1.43%

Cn1cc(CCn2cnc(-c3cnn(C)c3)c2-c2ccc(C#N)cc2)cn1
inactive: CRL-7250 -0.888% | HEK293 0.036% | HaCat -11.5% | KB-3-1 | NIH3T3

— PubChem BioAssay (NCATS)
